{"source": "PubChem BioAssay (NCI)", "note": "The panel holds about 83,000 compounds, 20% with a hit somewhere; the sample as a whole holds those more often.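 Percent growth is the endpoint: 0 to 100 indicates growth inhibition (40 means 60% inhibition), 0 means no net growth, and negative values indicate cell death.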 The source made the active and inactive calls. How the source made its calls: active means growth percent below 10; inactive means the rest."}
{"test_system": "OVCAR-4 ovarian", "experiment": "NCI-60 one-dose screen, 48 h (100 = growth as untreated, 0 = no growth, -100 = all killed)", "settings": "10 µM unless noted"}
{"smiles": "Cc1ccc(NC(=O)c2ccc(CN3CCN(C)CC3)c(C(F)(F)F)c2)cc1Oc1ccc(-c2[nH]nc3ncnc(N)c23)cc1", "growth": "90.7% (inactive)"}
{"smiles": "COc1ccc([C@H]2c3[nH]c4ccccc4c3C[C@@H]3C(=O)N(C4CCN(Cc5ccccc5)CC4)CC(=O)N23)c(OC)c1", "growth": "82.7% (inactive)"}
{"smiles": "IP(CCCSc1n(Cc2ccc3ccccc3c2)c(-c2ccccc2)c(-c2ccccc2)[n+]1Cc1ccc2ccccc2c1)(c1ccccc1)(c1ccccc1)c1ccccc1", "growth": "23.2% (inactive)"}
{"smiles": "O=C1NC(=O)c2c1c1c3ccccc3ccc1c1[nH]c3ccccc3c21", "growth": "25.8% (inactive)"}
{"smiles": "COc1cc(/C=N/n2cnc3oc(-c4ccccc4)cc3c2=N)cc(CN2CCN(C)CC2)c1O", "growth": "97.7% (inactive)"}
{"smiles": "COC1=C(c2ccccc2)C(=O)C(OC)=C(c2ccccc2)C1=O", "growth": "59.6% (inactive)"}
{"smiles": "Cc1ccc(-c2csc(N/N=C/c3nc4ccccc4n3C3CC3)n2)cc1", "growth": "93.1% (inactive)"}
{"smiles": "CC(C)=CCc1c(O)c(CC=C(C)C)c2c(c1O)C(=O)C1=C[C@@H]3C[C@H]4C(C)(C)O[C@@](C/C=C(\\C)C(=O)O)(C3=O)[C@@]14O2", "growth": "33.2% (inactive)"}
{"smiles": "CN1CCN(c2nc(-c3csc(-c4ccncc4)n3)cc3ccccc23)CC1", "growth": "84.9% (inactive)"}
{"smiles": "CN1C(=O)N(C)C2C1NN=c1s/c(=C\\c3ccccn3)c(=O)n12", "note": "(configuration not stated)", "growth": "105% (inactive)"}
{"smiles": "CC(C)SC1=NC(=C(C(=N1)NC2=ClC=CC=C2)C#N)C3=CC=CC=C3", "growth": "-4.9% (active)"}
{"smiles": "CC(=O)NC(C)(C)C(=O)N[C@@H](C)C(=O)NC(C)(C)C(=O)N[C@@H](C)C(=O)NC(C)(C)C(=O)N[C@@H](C)C(=O)N[C@@H](CCC(N)=O)C(=O)NC(C)(C)C(=O)N[C@H](C(=O)NC(C)(C)C(=O)NCC(=O)N[C@@H](CC(C)C)C(=O)NC(C)(C)C(=O)N1CCC[C@H]1C(=O)N[C@H](C(=O)NC(C)(C)C(=O)NC(C)(C)C(=O)N[C@@H](CCC(N)=O)C(=O)N[C@@H](CCC(N)=O)C(=O)N[C@H](CO)CC1CCCCC1)C(C)C)C(C)C", "growth": "23.8% [5 µM] (inactive)"}
{"smiles": "Clc1ccc(-c2csc(N/N=C/c3nc4ccccc4n3C3CC3)n2)cc1", "growth": "101% (inactive)"}
{"smiles": "O=C(NCCCNc1cc(-c2cn(-c3ccccc3)nc2-c2cccc(O)c2)ccn1)Nc1cc(C(F)(F)F)cc(C(F)(F)F)c1", "growth": "66.9% (inactive)"}
{"smiles": "COc1ccc(-c2ccc3c4c(cccc24)C(=O)N(N2C(=O)c4cccc5cccc(c45)C2=O)C3=O)cc1", "growth": "97.5% (inactive)"}
{"smiles": "Cc1cc(C(=O)Nc2ccc(SC#N)cc2)c(C)o1", "growth": "104% (inactive)"}
{"smiles": "Oc1ccc(CSc2nnc(-c3cnccn3)o2)c2cccnc12", "growth": "36.6% (inactive)"}
{"smiles": "O=C(O)c1ccc(-n2cc(CNc3ccc(Cl)cc3)c(-c3ccc(F)cc3)n2)cc1", "growth": "101% (inactive)"}
{"smiles": "Cc1cn(-c2cc(NC(=O)c3cncc(C#Cc4cnc5ccc(OCCCS(C)(=O)=O)nn45)c3)cc(C(F)(F)F)c2)cn1", "growth": "58.4% (inactive)"}
{"smiles": "N/C(=N\\OC(=O)CSc1nc2ccccc2s1)c1ccc2ccccc2c1", "growth": "109% (inactive)"}
{"smiles": "Nc1nc(-c2cccc([N+](=O)[O-])c2)c(N=Nc2cccc(Cl)c2)s1", "growth": "49.2% (inactive)"}
{"smiles": "CC[C@@](C)(NC(=O)C(C)(C)NC(=O)[C@@H](NC(=O)[C@@H]1CCCN1C(=O)C(C)(C)NC(=O)[C@H](CC(C)C)NC(=O)CNC(=O)C(C)(C)NC(=O)[C@@H](NC(=O)C(C)(C)NC(=O)[C@H](CCC(N)=O)NC(=O)[C@H](C)NC(=O)C(C)(C)NC(=O)[C@H](C)NC(=O)C(C)(C)NC(=O)[C@@H]1CCCN1C(=O)C(C)(C)NC(C)=O)C(C)C)C(C)C)C(=O)N[C@@H](CCC(N)=O)C(=O)N[C@@H](CCC(N)=O)C(=O)N[C@H](CO)Cc1ccccc1", "growth": "59.2% [4.25 µM] (inactive)"}
{"smiles": "COc1ccc(-c2nn(-c3ccccc3)cc2/C=C/C(=O)c2ccc(NC(=O)CCCCCCC(=O)NO)cc2)cc1", "growth": "97.5% (inactive)"}
{"smiles": "Nc1ccc(-c2nnc(SCc3ccc(O)c4ncccc34)o2)cc1", "growth": "-1.57% (active)"}
{"smiles": "O=C1Nc2ccc(Cl)cc2/C1=C/c1ccc(OCc2ccc(Br)cc2F)cc1", "growth": "100% (inactive)"}
{"smiles": "C=C1C(=O)O[C@@H]2/C=C(/C)C3=CC(=O)[C@@](C)(C[C@H](OC(=O)/C(C)=C\\C)[C@@H]12)O3", "growth": "21% (inactive)"}
{"smiles": "O=C(CCCCCCN1CC(=O)N2[C@@H](c3cccc(Cl)c3)c3[nH]c4ccccc4c3C[C@H]2C1=O)NO", "growth": "61% (inactive)"}
